eLon inh: inhibits E. coli Lon protease. P0A9M0. purified E. coli Lon protease, fluorescence polarization. inhibition, % at 7.94 µM. hit rate 0.42% among 360,000. AID 602123; in the data active means inhibition above about 13%, passing the limit was not always enough;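 further: 0% = enzyme with probe and DMSO and 100% = no enzyme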
RTF Ca sens act: increases calcium sensitivity of human cardiac regulated thin filaments; IANBD-labeled TnC RTF fluorescence at EC20 calcium; 0% EC20 calcium, 100% full calcium; activation, % at 7.2 µM; hit rate 0.24% among 340,000;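 active means activation above the mean over all tested compounds plus 3 SD, cut at about 30% in these data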;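 further: rise in fluorescence read as greater calcium sensitivity of cardiac thin filaments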
C-LANA FP: KSHV C-LANA DNA binding inhibition. inhibition, % at 9 µM. hit rate 0.078% among 340,000. MBP-C-LANA/FAM-LBS DNA binding, fluorescence polarization;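 active means highest replicate inhibition at or above 60% at 9 µM, even if other replicates fall short; inactive means all replicates below 60% inhibition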;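 further: 0% = neutral control wells and 100% = 4 µM acridine orange control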
Cardiac RTF inh: cardiac RTF calcium desensitization; inhibition, % at 7.15 µM; P19429+P45379; IANBD-labeled cardiac RTF, Ca2+ fluorescence; AID 493244; hit rate 0.12% among 340,000;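 active means inhibition above the mean inhibition of all tested compounds plus 3 SD, cut at about 17% in these data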;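 further: assay run at fixed EC70 calcium of 1.6 mM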
Keap1-Nrf2 PPI: disrupts human Keap1 binding to Nrf2 peptide. Keap1 Kelch-Nrf2 peptide fluorescence polarization, 1536-well. inhibition, % at 9.4 µM. hit rate 0.15% among 340,000; in the data active means inhibition above about 12%;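 further: human Keap1 Kelch domain with fluorescein labeled Nrf2 9mer peptide probe; 0% = neutral control wells and 100% = peptide positive control; higher means more block of Keap1 binding to Nrf2 peptide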
E coli Lon conf: confirmation of E. coli Lon protease inhibitors | shares compounds with eLon inh | purified E. coli Lon, fluorescence polarization | inhibition, % at 7.94 µM | hit rate 31% among 1,400; in the data active means inhibition above about 16%;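 further: 0% = enzyme with probe and DMSO and 100% = no enzyme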
An asterisk follows results filed as active; ? = inconclusive; . = not tested or not shown; + = active, no number. This is a sample that favours compounds with a hit; in the whole collection about 0.82% have one here.

SMILES	eLon inh	RTF Ca sens act	C-LANA FP	Cardiac RTF inh	Keap1-Nrf2 PPI	E coli Lon conf
Cc1cc(C)c([N+](=O)[O-])cc1-c1ccc(/C=N/c2c(-c3ccco3)nc3ccccn23)o1	31*	4	1	1	1	-26
Cc1ccc(S(=O)(=O)NNC(=O)Nc2cccc(C)c2C)c(C)c1	21*	-2	-2	8	-2	2
OC(C#Cc1ccccn1)c1cccs1 (stereo unspecified)	30*	8	7	7	-4	5
Cn1nc([N+](=O)[O-])c(C(C#N)c2ccccn2)c(Cl)c1=O (stereo unspecified)	17*	16	2	-8	2	12
CCc1ccc(NC(=O)c2ccc3c(=O)n4c(nc3c2)CCCCC4)cc1	1	1	-1	5	2	.
CCc1cccc(C)c1NC(=O)C1=C(C(=O)O)CCCC1	19*	4	3	-9	-2	32*
CCN(CC)S(=O)(=O)c1ccc(N2CCOCC2)c(NS(=O)(=O)c2ccc(Cl)s2)c1	-7	.	.	.	.	.
COc1ccc(-c2cnc(N)nc2-c2ccc(OCc3ccccc3)cc2O)cc1	-3	-1	0	0	3	.
COc1cccc(C(=O)NCc2ccc3c(c2)cc(C)n3C)c1	31*	8	1	-4	6	16
COCCNC(=O)NC(=O)CN1CCCc2ccccc21	48*	-4	4	2	0	6
Cc1ccsc1C(=O)N1CCN(c2ncc(C(F)(F)F)cc2Cl)CC1	23*	2	-1	0	1	-6
COCCn1c(=NC(C)=O)sc2cc([N+](=O)[O-])ccc21	-3	0	2	0	0	.
Cc1cccn2c(=O)c(C=C(C#N)C#N)c(N3CCN(C)CC3)nc12	17*	-1	0	5	2	13
COc1cccc(C(O)c2nc(-c3cccc(C(F)(F)F)c3)cs2)c1 (stereo unspecified)	-15	.	.	.	.	.
C/C(=C\C(=O)c1ccccc1)Nc1ccc(O)cc1	12	0	0	-2	-1	.
NC(c1csc(NC(=O)Nc2ccc(OC(F)(F)F)cc2)n1)C1CCCCC1 (stereo unspecified)	-4	.	.	.	.	.
CCOC(=O)C1=C(COC(=O)Cc2c(F)cccc2Cl)NC(=O)NC1C (stereo unspecified)	24*	-7	-1	-1	-4	-1
O=C1O[C@@H](c2ccccc2)C[C@@H](O)C(=O)CCCc2ccccc21	0	.	.	.	.	.
COc1ccccc1-c1cc(NC=O)c2ncc(-c3cccc(C(F)(F)F)c3)n2c1	-11	.	.	.	.	.
CCOc1cc(C(c2c(O)nc(SC)[nH]c2=O)c2c(O)nc(SC)[nH]c2=O)ccc1O	49*	.	.	.	.	41*
CN(C(=O)C(C)(C)C)[C@H]1C[C@H]2c3[nH]c4ccccc4c3CCN2C(=O)[C@H]1CO	14*	.	.	.	.	-11
CCOC(=O)c1sc(NS(=O)(=O)c2ccccc2)nc1C	3	7	2	-4	-1	.
O=C(OCc1ccccc1)N1CCC2CC1c1ccc(/C=C/CCCCl)cc12 (stereo unspecified)	-4	.	.	.	.	.
O=C(Nc1ccc(N2CCOCC2)c(Cl)c1)c1ccc(F)cc1	5	3	1	-7	-2	.
COc1ccc(-c2nc3ccc(Cl)cn3c2CC(C)(C)C)cc1OC	-2	.	.	.	.	.
SMILES	eLon inh	RTF Ca sens act	C-LANA FP	Cardiac RTF inh	Keap1-Nrf2 PPI	E coli Lon conf
Cc1c2ccccc2nc2c(F)c(N(C)C)c(F)c(F)c12	117*	16	5	-12	-2	+
CC(C)C[C@@H](CN1CCC[C@H]1CN1C(=O)C(=O)NC[C@@H]1Cc1ccc(O)cc1)N1C[C@H](Cc2ccccc2)N(CCc2ccccc2)C(=O)C1=O	11*	.	.	.	.	-1
O=[N+]([O-])c1c(Nc2ccccn2)cc(Cl)c2nonc12	52*	33*	1	3	-11	-8
COc1cc(NC(=O)NS(=O)(=O)c2ccc(C)cc2)cc(OC)c1	8	0	2	3	-1	.
COc1cc(C=C(C#N)c2ccc([N+](=O)[O-])cc2)ccc1O	-27	.	.	.	.	.
O=c1oc2c3c4c(cc2s1)CCCN4CCC3	46*	8	6	-17	2	45*
Cc1cccc(NC(=O)C2CCCN(S(=O)(=O)c3c(C)nn(C)c3C)C2)n1 (stereo unspecified)	12*	-1	-3	-10	-1	-9
CCC1(C)Cc2c(C#N)c(N)sc(=S)c2CO1 (stereo unspecified)	10	12	1	-7	-6	.
Cc1cc(-c2cccs2)c2c(N)c(C(=O)c3ccc4c(c3)OCO4)sc2n1	-35	10	13	-20	-2	.
COc1ccc(C(=O)COC(=O)c2ccccc2C(=O)N(C)c2ccccc2)c(OC)c1	40*	-2	-1	-3	-10	8
O=C1NC(=O)/C(=C\c2ccc(Cl)cc2Cl)N1	1	2	4	1	1	.
O=C(O)CN=C(Nc1cc(Cl)cc(Cl)c1)NC(c1ccccc1)c1ccccc1	-7	.	.	.	.	.
Cn1cc([N+](=O)[O-])c(C(=O)Nc2ccn(C34CC5CC(CC(C5)C3)C4)n2)n1	31*	0	1	-11	-7	-11
CCOc1c2ccccc2nn1CCO	29*	5	1	7	4	-77
Nc1[nH]c(C(=O)c2ccccc2)c(-c2cccc3ccccc23)c1C(=O)NCc1ccccc1	-3	.	.	.	.	.
CCOC(=O)C1CCCN(C(=O)Cc2c(C(=O)O)[nH]c3ccccc23)C1 (stereo unspecified)	24*	1	1	-8	1	21*
Cn1c(=O)c2[nH]c(-c3ccccc3Cl)c(O)c2n(C)c1=O	139*	12	3	-17	0	13
COc1ccc(NC(=O)c2cccc3c(-c4ccc(O)c(OC)c4)coc23)cc1	-8	.	.	.	.	.
COc1ccc(S(=O)(=O)Nc2ccc(F)cc2)cc1N(C)S(=O)(=O)c1ccc(Cl)cc1	16*	8	0	-4	-7	41*
O=C(NCCS(=O)(=O)N1CCN(c2ccccc2F)CC1)C1CC(=O)N(c2ccc(F)cc2)C1 (stereo unspecified)	75*	-4	-1	-7	1	-8
N#Cc1ccc(Oc2cccc3cccnc23)c([N+](=O)[O-])c1	101*	5	2	-9	1	13
CCSC1=N/C(=C\c2ccc3c(c2)OCO3)C(=O)S1	-3	3	10	-2	?	.
CCCCOc1ccc(C(=O)NCCN2CCC(n3c(=O)[nH]c4ccccc43)CC2)cc1	-5	.	.	.	.	.
O=C(COc1ccccc1)NCc1ccccc1	-2	4	0	-5	5	.
COCCCNC1=C(Cl)C(=O)c2ccccc2C1=O	7	-2	-1	-4	0	.
COc1ccccc1NC(=O)CSc1nncn1-c1ccccc1	2	-1	2	-7	2	.
Cc1ccc2c(c1)sc(C)[n+]2CCCS(=O)(=O)[O-]	0	3	-1	-6	-4	.

High-throughput results: PubChem BioAssay, several laboratories
